HIV TAR-Tat – TAR RNA-Tat peptide displacers, HIV-1, primary screen, biochemical, FRET, FAM/TAMRA-labeled Tat. HIV-1 TAR RNA, Tat peptide displacement FRET; hits give high values. z-score (test concentration not listed). 100,000 tested, 0.6% active. AID 1259389, 2018; active means z-score of 3 or more in at least 2 runs
CDC25B-CDK2 inh – primary biochemical HTRF screen for blockers of M-phase inducer phosphatase 2 binding to CDK2/cyclin A; P30305+P24941; HTRF CDC25B-CDK2/CyclinA binding, anti-His/anti-Flag; hits give high values; z-score (test concentration not listed); 94,000 tested, 0.72% active; in the data active means z-score above about 3.2
Starred values were filed as active, the others as inactive; . = not tested or not shown. The list is not random: actives were taken first. Their share in the collection is about 0.86%.

SMILES	HIV TAR-Tat	CDC25B-CDK2 inh
Cc1cc(C)c(S(=O)(=O)Nc2cc3c(cc2C)n(C)c(=O)n3C)c(C)c1	0.42	.
CCCNC(=O)c1cnc2c(C)cccn2c1=O	1.7	.
O=C(O)c1cccc(-c2nc3ccccc3[nH]2)c1	.	-2.1
N[C@H](CO)C(=O)O	.	-0.64
CCCN1C(=O)C2(/C(=C(/O)c3ccc(C)c(F)c3)C(=O)C(=O)N2CC2CCCO2)c2ccccc21 (stereo not drawn)	-0.71	-0.53
O=C1c2cccnc2C(Nc2ccc(F)cc2)N1Cc1cccs1 (stereo not drawn)	2.2	.
COCCNC(=S)Nc1ccc2nc3c4ccccc4c4ccccc4c3nc2c1	.	11*
O=C(NCCCN1CCCC1)c1cnn(-c2ccc(F)cc2)c1-n1cccc1	1.8	.
O=C(CCc1nc2sc3c(c2c(=O)[nH]1)CCCCC3)N1CCN(c2cccc(Cl)c2)CC1	28*	.
CCc1cc(C=N)c([S-])s1.CCc1cc(C=N)c([S-])s1.[Zn+2]	.	19*
COc1ccccc1C1Oc2ccccc2C2CC(c3cccnc3)=NN21 (stereo not drawn)	3.5*	-0.43
Cc1c(Cl)ccc2c(=O)c(C(=O)O)c[nH]c12	1.3	-1.5
O=c1[nH]cc(C(F)(F)F)cc1Cl	.	-2.6
CCOC(=O)CC(=O)CSc1nc(C)c2ccc(C)cc2n1	-7.6	-1.8
O=C(c1cnc2cc(-c3ccccc3)nn2c1)c1cc(Br)ccc1O	-0.18	-0.74
C=CCOC(=O)C1=C(C)Nc2[nH]c(=O)[nH]c(=O)c2C1c1ccc(CC)cc1 (stereo not drawn)	.	-1.7
CCOc1cc(C2CC(=O)N3CN(c4ccc(C)cc4)CSC3=C2C#N)ccc1O (stereo not drawn)	3	3.2*
Cc1c(C(=O)NCCN2CCOCC2)oc2ccc3c(c12)C(O)CC1(CCCCC1)O3 (stereo not drawn)	0.98	.
CC(C)c1onc(C(=O)Nc2ccc(F)c(Cl)c2)c1[N+](=O)[O-]	-0.1	-0.96
Cc1cccc(N2CSC3=C(C#N)C(c4ccc(F)cc4)CC(=O)N3C2)c1 (stereo not drawn)	-1.2	4.1*
CC1(C)N=C(N)N=C(N)N1c1c(Cl)cccc1Cl	.	7.9*
O=C(NC1CC1)C1CCN(S(=O)(=O)c2cccc3nonc23)CC1	1.1	.
COc1ccc(NS(=O)(=O)c2ccc3c4c(cccc24)C(=O)N3)cc1	2.2	-0.99
Cc1ccc(SCC(=O)OCc2cc(=O)n3nc(-c4cccs4)sc3n2)cc1	0.74	.
CCOC(=O)C(CC)Sc1nnc(CSc2ncccn2)n1-c1ccc(F)cc1 (stereo not drawn)	-0.61	-0.5
SMILES	HIV TAR-Tat	CDC25B-CDK2 inh
COc1cc2occ(-c3cc4c(cc3OC)OCO4)c(=O)c2cc1OC	0.74	.
CCC(C(=O)NCCc1cccs1)n1nc(C)c2sc3ccccc3c2c1=O (stereo not drawn)	1.5	-1.1
CCN(Cc1cc2cc(C)ccc2[nH]c1=O)S(=O)(=O)c1ccc(C)cc1	0.92	-2.5
CCOC(=O)c1oc2ccc(S(=O)(=O)N3CCCC3c3ccc(Cl)cc3)cc2c1C (stereo not drawn)	0.72	-3.4
Cc1cc(Nc2ccc3c(c2)OCO3)n2nc(-c3ccco3)nc2n1	18*	.
C(=C\c1ccc2c(c1)OCO2)/C1=NN(c2ccccc2)C(c2ccc3c(c2)OCO3)C1 (stereo not drawn)	0.32	16*
COc1ccc(-c2nc3c4cnn(-c5cccc(F)c5)c4ncn3n2)cc1OC	2.4	-2.8
Cc1ccc(N2CSC3=C(C#N)C(c4ccccc4)CC(=O)N3C2)cc1Cl (stereo not drawn)	-5.7	5.6*
CC(C)Cn1cc(NC(=O)NCCCN2CCCC2)c2ccccc2c1=O	1	.
COc1cn(CC(=O)Nc2ccc(Br)cc2)c(CSc2ccccc2)cc1=O	0.92	.
O=C1CC(C(=O)Nc2ccc(Cl)cc2)n2ncnc2N1 (stereo not drawn)	0.9	3.9*
COc1ccc(-c2noc(-c3nnn(-c4ccc(C)c(C)c4)c3N)n2)cc1	4.7*	.
CC(C)N(C)Cc1cccc(-c2ccc3c(c2)CN2CCC(O)C2=N3)c1 (stereo not drawn)	1.7	.
COc1ccc(CN2CSC3=C(C#N)C(c4ccc(OC)cc4)CC(=O)N3C2)cc1 (stereo not drawn)	2.3	6.3*
CCN1C(=O)C(O)(CC(=O)c2ccc(F)cc2)c2ccccc21 (stereo not drawn)	-0.4	-0.32
O=C(Nc1ccccc1)c1c(O)c2cccc3c2n(c1=O)CCC3	1.5	.
O=C(O)c1ccc(N2C(=O)CCC2=O)cc1	1.5	-0.34
COc1cccc2c1NC(C(=O)O)C1CC=CC21 (stereo not drawn)	42*	0.71
O=c1[nH]c2ccc(NCc3ccc4c(c3)OCO4)cc2[nH]1	-1.9	0.69
O=C(O)CNC(=O)CCCCC(=O)NCC(=O)O	.	10*
Cc1cc(C)cc(Oc2nc3ccccc3n3c(=O)[nH]nc23)c1	0.15	0.87
CC1Sc2ccc(S(=O)(=O)N(C)C3CCCCC3)cc2NC1=O (stereo not drawn)	2.1	.
O=C(NC1CC1)c1ccc(NC(=O)c2nsc3ccccc23)cc1	2.2	-3.1
COc1cccc(C2CC(=O)N3CN(c4ccc(Br)cc4)CSC3=C2C#N)c1OC (stereo not drawn)	-3.1	5.9*
S=C(Nc1ccc2nc3c4ccccc4c4ccccc4c3nc2c1)NC1CC1	.	7.1*
SMILES	HIV TAR-Tat	CDC25B-CDK2 inh
COc1cc(/C=C/C(=O)O)ccc1O	1.5	.
Cc1cc(N2CCN(CCO)CC2)n2nc(-c3ccc(C(C)(C)C)cc3)nc2n1	0.97	0.25
FC(F)(F)c1cccc(-n2cc(-c3ccccc3)c3c(N4CCC5(CC4)OCCO5)ncnc32)c1	.	-0.69
Cc1cc(C)n2c(SCc3ccc(Br)cc3)nnc2n1	0.81	-1.4
O=C(O)c1cc(=O)c(O)c2c(O)c(O)ccc2c1	25*	.
Cc1ccc(C)c(CN2CCCN(Cc3cccc(F)c3)S2(=O)=O)c1	-0.6	.
Cc1ccc(/C=c2/sc3n(c2=O)C(N)=C(C#N)C(c2ccc(C)o2)C=3C#N)o1 (stereo not drawn)	.	6.6*
O=C(CSc1ncnc2c1sc1cccc(F)c12)N1CCCCC1	-0.7	.
CSc1nc(N)nc2sc3c(O)cc(=O)[nH]c3c12	11*	6.5
N#Cc1c(-c2cccnc2)cc(-c2ccc(F)cc2)nc1N	0.76	-2.4
CCCNc1nc(N2CCOCC2)c2cnn(C)c2n1	2.4	.
C[C@](N)(Cc1ccc(O)cc1)C(=O)O	.	0.99
NC1=NNC(c2ccccc2)=CS1	.	2.6
Cc1cc2c(cc3c(SCC(=O)NCc4ccco4)nncn32)o1	27*	.
O=C1c2ccccc2-c2onc3c(N4CCCCC4)cc(NCCO)c1c23	23*	12
COc1cccc(-c2cc3nc(-c4ccccc4)cc(=O)n3[nH]2)c1	.	-1.3
Cc1nc(CNC(=O)c2oc3ccccc3c2C)cs1	1.1	-1.2
COc1ccc(Cl)cc1NC(=O)Cn1nc2c(cc1=O)CCC2	-1	-1.3
COC(=O)CC(C(=O)OC)P(=O)(O)CN(C)S(C)(=O)=O (stereo not drawn)	.	4.5*
O=c1oc(-c2ccccc2)cc(Cl)c1Cl	1.2	14*
Cc1nc(C)c(S(=O)(=O)NCc2ccc3c(c2)CCO3)s1	.	-2.9
C=CC1=C(C(=O)O)N2C(=O)[C@@H](NC(=O)C(=NOCC(=O)O)c3csc(N)n3)[C@H]2SC1	26*	.
CC1CCC(NC(=O)C2(C)Cn3c(cc4occc43)C(=O)N2Cc2cccs2)CC1 (stereo not drawn)	10*	.
CCCn1c2ccccc2c2cnn(CC(=O)Nc3cc(C)on3)c(=O)c21	-0.05	.

Screening results as filed in PubChem BioAssay.
